Screens: PubChem, National Center for Advancing Translational Sciences (NCATS)
TRPML1 blocker – human mucolipin-1 channel inhibition | TRPML1-inducible cells, Ca2+ dye fluorescence, FDSS; stronger effect = lower value; inhibition of EC80 agonist-evoked calcium signal | actives 0.02% (n = 390,000) | activity change, negative = inhibition, % (test concentration not listed) | Q9GZU1; in the data active = activity change below about -50%; inconclusive = between about -30% and that limit;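 note: stimulus is agonist 54-4 at its EC80 concentration; % is set by controls: 0 for no effect and ±100 for the full control effect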
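Tet-induced TRPML1-DL cells loaded with Ca8 no-wash calcium dye were read kinetically on FDSS. Compound addition was followed by EC80 agonist 54-4 (4 uM final); inhibition was read over 110 s.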
GLP1R cytotox – cytotoxic in the GLP-1 receptor inverse agonist counter-screen. HEK293 cAMP-luciferase reporter cells, luminescence, 24 h. actives 0.13% (n = 410,000). AID 624418. Potency, µM (highest dose often 38.3 µM), for inactives: at the highest dose activity change, negative = inhibition, most hits filed as inhibitors;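 note: loss of luciferase light is scored as toxicity; potency is the fitted concentration of half-maximal effect; % is set by controls: 0 for no effect and ±100 for the full control effect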
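Quantitative HTS format, 1536 wells, 200 cells/uL seeded. Compounds: 23 nL, 24 h, 37 °C. Detection: luciferase reagent, luminescence at 12 min RT; decreased signal taken as cytotoxic.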
GLP1R inv ag – GLP-1 receptor (human) inverse agonism. P43220. HEK293 GLP-1R CRE-luciferase, luminescence, 24 h; GLP-1R form is constitutively active. Potency, µM (series often up to 38.3 µM), inactives show at the highest dose activity change, negative = inhibition, usual class: inhibitors. actives 1.6% (n = 410,000); note: potency is the fitted concentration of half-maximal effect; % is set by controls: 0 for no effect and ±100 for the full control effect; nearly all actives have a fitted effect of over 55% in size
Target sequence (P43220 whole entry, looked up): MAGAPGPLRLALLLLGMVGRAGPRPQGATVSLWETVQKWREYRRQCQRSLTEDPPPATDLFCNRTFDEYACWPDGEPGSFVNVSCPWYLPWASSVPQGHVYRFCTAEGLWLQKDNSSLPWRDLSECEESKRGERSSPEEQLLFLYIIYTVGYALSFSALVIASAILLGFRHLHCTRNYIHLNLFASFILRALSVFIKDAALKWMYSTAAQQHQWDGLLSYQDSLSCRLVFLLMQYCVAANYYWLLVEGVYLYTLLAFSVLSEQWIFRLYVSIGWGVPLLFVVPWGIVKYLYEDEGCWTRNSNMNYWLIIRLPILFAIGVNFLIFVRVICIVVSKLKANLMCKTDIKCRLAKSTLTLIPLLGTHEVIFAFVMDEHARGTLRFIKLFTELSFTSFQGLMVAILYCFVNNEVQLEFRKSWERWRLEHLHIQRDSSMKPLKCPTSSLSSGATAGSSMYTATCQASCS
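Readout was luciferase luminescence, measured 12 min after detection reagent at room temperature. Beforehand, GLP-1R reporter HEK293 cells had sat 12 h, then received compounds for 24 hr at 37 deg C.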
GLP-1R agonist – agonists of human GLP-1 receptor; P43220; HEK293 GLP-1R CRE-luciferase, luminescence, 4-6 h; cells express a hypersensitive GLP-1R form; Potency, µM (doses to about 45.6 µM), for the others: at the highest dose activation, most hits filed as activators; actives 0.007% (n = 380,000); note: potency is the fitted concentration of half-maximal effect; % of control where 0% means no effect
TRPML1 agonist – agonists of human TRPML1 channel. actives 0.12% (n = 410,000). AID 624414. activation, % (no concentration beside the values). TRPML1-expressing cells, Ca2+ dye fluorescence, FDSS. Q9GZU1; in the data active = activation above about 50%; inconclusive = mostly about 30% to 49%; note: 0% is about no effect
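Tet-induced TRPML1-DL cells, 1,500 per well, cultured overnight, were loaded with a no-wash Ca2+ dye for 45–90 min. Calcium fluorescence was recorded on the FDSS for 110 s after compound addition, before the EC80 agonist (4 uM 54-4) was added.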
* hit, by the source's call; i = inactive; ? = inconclusive; · = not tested or not shown. Compounds with a hit are over-represented: about 1.8% of the library has one in this group of screens. Unless noted, calls come from the whole dose curve; as a rule, active = well fitted curve in the direction sought with a large enough effect; inconclusive = small, poorly fitted or top-dose-only effect, or another doubt; inactive = no such curve, though single readings can be large; an effect the other way counts as inactive or inconclusive.

SMILES | TRPML1 blocker | GLP1R cytotox | GLP1R inv ag | GLP-1R agonist | TRPML1 agonist
Clc1ccc2nc(C3CCN(Cc4nnnn4C4CCCCC4)CC3)[nH]c2c1 | 17 | -6% | ? | 5% | 1
Cc1ccc(N2C(N)=C(C#N)C(c3ccsc3)C3=C2CC(C)(C)CC3=O)cc1 (configuration not stated) | -2 | -23% | -7% | 2% | 57*
CCCC(=O)C1=C(O)C(C(=O)OC)C(C)(C)CC1=Nc1ccccc1 (configuration not stated) | 17 | 91% | ? | 3% | 1
Cc1nc2c(sc(=S)n2Cc2ccco2)c(=O)n1CC(=O)Nc1cc(F)ccc1F | -15 | -10% | 1.4µM* | -4% | 0
CN(C)S(=O)(=O)c1cccc(NC(=O)COC(=O)c2ccc3ccccc3n2)c1 | -9 | -10% | 1% | -5% | 1
COc1ccc(CCNC(=O)c2ccc3c(c2)CCN3S(=O)(=O)c2ccc(Cl)cc2)cc1 | 12 | 5% | ? | · | 1
COc1ccc(CN(Cc2ccco2)C(=O)COc2ccccc2OC)cc1 | -19 | -4% | ? | · | 2
COc1ccc(-[n+]2c(C)cc(/C=C3\Sc4ccccc4N3C)cc2C)cc1 | 2 | -24% | ? | 0% | 69*
CCCOC(=O)c1ccc(Oc2cn[nH]c2-c2ccc(O)cc2O)cc1 | 13 | 4% | ? | 5% | 0
O=C(C[n+]1c(Cl)cc(Cl)c2ccccc21)c1ccccc1 | · | · | · | · | -1
Cc1cccc(COCC(Cc2ccccc2)N2CCN(C(=O)c3ccc(Cl)c(Cl)c3)CCC2=O)c1 (configuration not stated) | 13 | ? | ? | 9% | 0
CSc1ccc(C2c3[nH]c4ccccc4c3CCN2C(=O)CCC2CCCC2)cc1 (configuration not stated) | -6 | 18% | 2.2µM* | · | 0
Cc1c(C)n(CCCN(C)C)c2ncnc(Nc3ccccc3)c12 | · | -2% | ? | 4% | ·
C=CCNC(=O)c1onc(CSc2ccc(Cl)cc2)c1C(=O)O | 8 | -4% | 2.2µM* | -1% | -1
COc1ccc(CNC(=S)NCc2ccc(OC)cc2)cc1 | -8 | -11% | -6% | -4% | 1
Cc1cn2c(=O)cc(COc3ccc(NC(=O)c4ccc(C(C)(C)C)cc4)cc3)nc2s1 | -1 | -24% | -28% | -4% | -1
O=S1(=O)C2CC3C=CC2(O3)C(O)C(Cc2ccccc2)N1Cc1cccc(F)c1 (configuration not stated) | 9 | · | · | · | 0
COc1cccc(NC(=O)CN(C)C(=O)Cc2cccc3ccccc23)c1 | 7 | -15% | ? | -6% | -1
COc1ccccc1NC(=O)C1=C(C)Nc2nc(SCc3ccc(Cl)cc3)nn2C1c1ccccc1Cl (configuration not stated) | 0 | 1% | -23% | · | 1
Cc1cccc(CNC(=O)c2ccc3c(c2)N(C)C(=O)C2CCCCN32)c1 (configuration not stated) | 0 | 14% | ? | · | 1
Cc1ccc(C2CC(=O)NC(SCc3ccccc3)=C2C#N)cc1 (configuration not stated) | -6 | -7% | 8.9µM* | 6% | 1
COC(=O)c1ccc(NC(=S)NC2CC(C)(C)NC(C)(C)C2)cc1 | -7 | 0% | 8.9µM* | -5% | 0
c1cc(SC2CCCCC2)cc(-c2nc3cnccn3c2NC2CCCCC2)c1 | 83 | 113% | ? | -5% | 1
CCc1ccc(CN2CCC(Oc3ccc(C(=O)N4CCCC4)cc3)CC2)cc1 | 4 | ? | 7.9µM* | -8% | 0
COc1ccc(C)cc1S(=O)(=O)NCC(c1cccnc1)N1CCc2ccccc2C1 (configuration not stated) | 6 | -12% | ? | 10% | 0
SMILES | TRPML1 blocker | GLP1R cytotox | GLP1R inv ag | GLP-1R agonist | TRPML1 agonist
CCOC(=O)C(=CNNc1cccc(Cl)c1)C(=O)OCC | -4 | -3% | 5µM* | -3% | 0
CCN(CC1COc2ccccc2O1)C(=S)NCCCN(C)C (configuration not stated) | -6 | -10% | 7.1µM* | -6% | 0
Cc1nc2ccccc2c(N)c1C(=O)/C=C/c1ccccc1 | -19 | ? | 10µM* | -3% | -1
CC1CCC(C(C)C)C(OCC(O)CNC(C)(C)C)C1 (configuration not stated) | 27 | -15% | 11µM* | 12% | 2
Cc1cccc(C)c1N1CCN(C(c2cc3ccccc3o2)c2nnnn2C(C)(C)C)CC1 (configuration not stated) | · | -13% | ? | -1% | 54*
COc1ccc(C(=O)/C=C/c2ccc(N(C)C)cc2)c(OC)c1 | -20 | i | ? | ? | 128*
NCCNC[C@@H]1COC2(CCCCCCCCCCC2)O1 | -10 | -29% | 5µM* | 17% | 0
Cc1ccc(S(=O)(=O)N(Cc2nc(-c3cccc(C)c3)no2)C2CCCCC2)cc1 | 30 | 38% | 10µM* | · | 2
O=C(NC(=S)Nc1ccc(N2CCCCC2)c(Cl)c1)c1cccs1 | 1 | 2.8µM* | 0% | -4% | -1
COc1ccc(C2NC(=S)N3C(c4ccc(OC)c(OC)c4)NC(=S)N23)cc1OC (configuration not stated) | · | · | · | 1% | ·
CCOc1ccc(C2c3[nH]c4ccccc4c3CCN2C(=O)CSCc2ccc(F)cc2)cc1 (configuration not stated) | 10 | -12% | 2.8µM* | · | -1
O=C(CC(c1ccccc1)c1cc(Br)ccc1O)NCc1ccco1 (configuration not stated) | 41 | -10% | 11µM* | -18% | 1
O=C(NCCc1c[nH]c2ccccc12)Nc1cccc2ccccc12 | 5 | 7% | ? | 4% | 0
CSc1ccc(/C=C/c2ccnc3ccccc23)cc1 | · | · | · | · | -1
COCc1c(C(=O)OCC(=O)N2c3ccccc3CC2C)oc2ccccc12 (configuration not stated) | 32 | 0% | 0% | 2% | 2
CCc1ccc(-c2nc(CS(=O)CC(=O)NCCN3CCCCCC3)c(C)o2)cc1 (configuration not stated) | -10 | -26% | 11µM* | -4% | -1
Cn1c(=N)n(CC(=O)O)c2ccccc21 | -16 | 20% | 22% | 8% | 1
O=C(Nc1cccnc1)c1cccc(S(=O)(=O)N2CCc3ccccc32)c1 | 9 | -2% | ? | 10% | 1
O=[N+]([O-])c1ccc(N=Nc2ncc[nH]2)cc1 | 19 | 5.6µM* | ? | -2% | 2
c1ccc(CN2CCN(c3cnc4ccccc4n3)CC2)cc1 | 5 | 3% | 10% | ? | 1
